# Measurements: PubChem BioAssay AID931 (National Center for Advancing Translational Sciences (NCATS), 2007)
# Records with an inconclusive call do not appear. Unmarked numbers belong to inactive results. Activity calls are given as the source filed them. Calls come from the whole dose curve; as a rule, active = well fitted cell-killing curve with a large enough effect; inconclusive = small, poorly fitted or top-dose-only effect; inactive = flat fitted curve, though single readings scatter.
# Test: Confirmation and Secondary Assay for Modulators of Hemoglobin Beta Chain Splicing at IVS2 654 locus: Cytotoxicity
# Details: HBB IVS2-654 splicing reporter cells; series mostly up to 46.1 µM; activity change, negative = cytotoxicity: at the top concentration
# From the text: NIH Chemical Genomics Center [NCGC]
# NIH Molecular Libraries Screening Centers Network [MLSCN]
# PI Name: Dr. Ryszard Kole
# Modulation of Alternative Splicing as Therapy
# Abnormal splicing is associated with a number of diseases, including cancer and genetic diseases such as cystic fibrosis, muscular dystrophy and beta-thalassemia. Alteration of disease associated splicing patterns provides a promising target for treatment. […] Mutations in the second intron of the b-globin gene at positions 654 or 705 are clinically relevant and cause mis-splicing which results in an out of frame gene product.
# Examination of toxicity of select compounds in EGFP-654 HeLa Cells
# HeLa cell lines were stably transfected with a construct in which the EGFP (enhanced green fluorescent protein) cDNA was interrupted by the second intron of the beta-globin gene (IVS2-654). The ISV2 intron contains mutations which cause mis-splicing of EGFP and premature termination of EGFP which results in a nonfluorescent protein product. […] Expression of the transgene was driven by the CMV promoter. Compounds, and related structures identified in the primary screen as potential splicing modulation were examined for their effects on cell toxicity in this follow up assay .
# NCGC Assay Protocol Summary:
# Toxicity Screening. Freshly thawed HeLa EGFP-654 cells were seeded in 5 ul of optimem media (Invitrogen) containing 2 % fetal calf serum (Hyclone) and 1x penicillin/streptomycin (Invitrogen) at a concentration of 500 cells per well in 1536-well plates. Cells were incubated overnight at 37C in 5% CO2. The next day, cells were treated with DMSO, 500 nM antisense ISV2 654 PNA control oligo, or library compound and allowed to grow at 37C in 5% CO2 for 2 days. Cells were treated with 5 ul/well of freshly prepared ATPlite (Perkin Elmer) and cells were allowed to lyse at room temperature for 5 minutes. Luminescence was captured on an Viewlux CCD imager (Perkin Elmer) using a 15 second integration time and cell death was measured by comparing compound treatments to DMSO treatment (no cell death).
# Keywords: Thalassemia, beta-thalassemia, beta-globin, EGFP, ISV2 654, ISV2 705, SSO, PNA, antisense, splicing, ATPlite, toxicity, MLSMR, MLSCN, NIH Roadmap, qHTS, NCGC
SMILES,Potency,"activity change, negative = cytotoxicity"
Cn1cnc([N+](=O)[O-])c1Sc1ncnc2nc[nH]c12,316 nM (active),–
OCC1OC(n2cnc3c(=S)nc[nH]c32)C(O)C1O (centres undefined),3160 nM (active),–
NC1=NC(S)C2N=CN=C2N1 (centres undefined),316 nM (active),–
Nc1nc(=O)n(C2OC(CO)C(O)C2O)cc1Cl (centres undefined),–,-10.6%
Nc1ncnc2c1nc(Cl)n2C1OC(CO)C(O)C1O (centres undefined),–,6.51%
OCC1OC(n2cnc3c(Cl)ncnc32)C(O)C1O (centres undefined),–,-9.7%
O=c1[nH]c(=O)n(C2CC(O)C(CO)O2)cc1F (centres undefined),–,-25%
N=c1ccn2c(n1)O[C@@H]1[C@@H](O)[C@H](CO)O[C@H]12,–,-14%
Nc1ncn([C@@H]2O[C@H](CO)[C@@H](O)[C@H]2O)c(=O)n1,1260 nM (active),–
CSc1ncnc2c1ncn2C1OC(CO)C(O)C1O (centres undefined),794 nM (active),–
Nc1ccn([C@H]2CC[C@@H](CO)O2)c(=O)n1,–,1.26%
Nc1nc(Cl)nc2c1ncn2[C@H]1C[C@H](O)[C@@H](CO)O1,–,-14.5%
S=C1NC=NC2N=CNC12 (centres undefined),199 nM (active),–
Nc1ncnc2c1nc(Br)n2C1OC(CO)C(O)C1O (centres undefined),–,-26.4%
